M18AAP inhibitor – PfM18AAP enzyme inhibition | recombinant PfM18AAP, H-Glu-NHMec fluorogenic cleavage | inhibition, % at 7.35 µM | 290,000 compounds, 1.2% hits | AID 1822;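 active = inhibition above the campaign mean inhibition over all tested compounds plus 3 SD, cut at about 28% in these data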;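 also: 0% = plate median of test compound wells and 100% = 2 mM ZnCl2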
ABHD5 PLIN5 PPI – ABHD5-PLIN5 protein interaction inhibition | Q00G26+Q8WTS1 | inhibition, % at 4 µM | AID 602281 | Split G. princeps luciferase complementation, luminescence, 4 h | 360,000 compounds, 0.78% hits;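 active = inhibition above the mean inhibition across every tested compound plus 3 SD, cut at about 22% in these data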;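 also: 0% = DMSO only wells and the 100% control is not disclosed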
Granule exo inh – blocks lytic granule exocytosis. TALL-104 LAMP-1 surface exposure, flow cytometry; cells stimulated with thapsigargin and PMA. inhibition, % at 10 µM. 360,000 compounds, 0.66% hits. AID 651702;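 active = inhibition above about 55%, limit read from the data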
Platelet DG rel – modulates dense granule release in human platelets | 300,000 compounds, 0.22% hits | inhibition, %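 (compounds screened at 7.5 µM in platelet-rich plasma)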 | human platelet-rich plasma, SFLLRN dense granule ATP release, luminescence;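 active = mean replicate score, as percent of positive control, at or above 50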
Rce1 inhib – blocks yeast Ras-converting enzyme. Q03530. 290,000 compounds, 0.27% hits. calls only. yeast membranes, quenched prenylated peptide cleavage fluorescence;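 active = fall in fluorescence gain of 50% or more versus controls, with final raw signal at or below 3038400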;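 also: plate controls were neutral control wells for no effect and wells lacking membranes for full effect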
Target sequence (Q03530 whole entry, looked up): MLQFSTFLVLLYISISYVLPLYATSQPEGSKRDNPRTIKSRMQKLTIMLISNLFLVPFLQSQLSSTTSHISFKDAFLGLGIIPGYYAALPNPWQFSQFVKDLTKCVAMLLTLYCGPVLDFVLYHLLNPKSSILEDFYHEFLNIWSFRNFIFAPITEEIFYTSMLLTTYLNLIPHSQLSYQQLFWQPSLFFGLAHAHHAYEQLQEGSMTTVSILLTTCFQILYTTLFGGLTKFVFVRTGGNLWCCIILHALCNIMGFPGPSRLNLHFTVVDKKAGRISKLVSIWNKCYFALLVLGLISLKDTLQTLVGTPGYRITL
ABHD5-PLIN5 conf – confirmation of human ABHD5-PLIN5 interaction inhibitors; shares compounds with ABHD5 PLIN5 PPI; biochemical ABHD5-PLIN5 interaction, luminescence; inhibition, % at 4 µM; 2,200 compounds, 67% hits; AID 651612; in the data active = inhibition above about 23%;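 also: 0% = DMSO vehicle wells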
HNF4 split-luc – counter-screen for ABHD5-PLIN5 inhibitors: HNF4 split-luciferase; shares compounds with ABHD5 PLIN5 PPI; HNF4 dimerization, luminescence, biochemical; inhibition, % at 4 µM; 2,200 compounds, 77% hits;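 active = mean inhibition across replicate wells exceeding the computed hit threshold, cut at about 13% in these data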;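 also: light from luciferase halves that rejoin when HNF4 fusion proteins dimerize; 0% = DMSO only wells and the 100% control is not given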
Granule exo CP1 – blocks lytic granule exocytosis | inhibition, % at 10 µM | AID 651954 | 1,500 compounds, 11% hits | TALL-104 cells, LAMP-1 externalization, flow cytometry; stimulated with PMA plus thapsigargin | shares compounds with Granule exo inh; in the data active = inhibition above about 60%;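 also: 0% = stimulated vehicle wells and 100% = unstimulated wells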
An asterisk follows results filed as active. The list is not random: actives were taken first. Their share in the collection is about 2.6%.

How did Cc1cc2[nH]c3ccccc3c2c(C)n1 do in these assays?
M18AAP inhibitor: -7.9; ABHD5 PLIN5 PPI: 9.1; Granule exo inh: -4.3; Platelet DG rel: -7.8; Rce1 inhib: inactive

How did CSc1ccc2c(c1)C(N1CCN(C)CC1)Cc1ccc(F)cc1S2 (stereo not given) do in these assays?
ABHD5 PLIN5 PPI: 26.4*; Granule exo inh: 69.4*; Platelet DG rel: 1.9; Rce1 inhib: inactive; ABHD5-PLIN5 conf: 17.9; HNF4 split-luc: 3.4; Granule exo CP1: 39.1

What do the screens show for `O=C(Nc1ccc(Br)cc1)C1CC=CCC1C(=O)OCC1CCCO1` (stereo not given)?
M18AAP inhibitor: 11.3; ABHD5 PLIN5 PPI: 7.5; Granule exo inh: 4.2; Platelet DG rel: -2.6; Rce1 inhib: inactive

What do the screens show for `NC(=O)c1ccc(-c2ccc(Br)cc2)o1`?
M18AAP inhibitor: -11.1; ABHD5 PLIN5 PPI: 11.9; Granule exo inh: 3.7; Platelet DG rel: 0.4; Rce1 inhib: inactive

Results for CC1CC(C)(C)Nc2ccc(OC(=O)c3ccco3)cc21 (stereo not given) ?
M18AAP inhibitor: 0.0; ABHD5 PLIN5 PPI: 28.1*; Granule exo inh: 82.2*; Platelet DG rel: 14.1; Rce1 inhib: inactive; ABHD5-PLIN5 conf: 70.9*; HNF4 split-luc: 61.1*; Granule exo CP1: -11.3

What do the screens show for `C=CCc1c(C)nc(-c2ccccc2)nc1N/N=C/c1ccccc1`?
M18AAP inhibitor: 17.4; ABHD5 PLIN5 PPI: -7.4; Granule exo inh: 0.1; Platelet DG rel: -2.0; Rce1 inhib: inactive

What do the screens show for `COc1ccc2nc3ccccc3nc2c1N`?
M18AAP inhibitor: 7.6; ABHD5 PLIN5 PPI: 37.9*; Granule exo inh: 82.1*; Platelet DG rel: -6.0; Rce1 inhib: inactive; ABHD5-PLIN5 conf: -0.2; HNF4 split-luc: 10.4; Granule exo CP1: -12.9

Results for CN1CCN(CCCNC(=O)c2ccc(/C=C3\Sc4ccccc4N(Cc4ccccc4F)C3=O)cc2)CC1 ?
M18AAP inhibitor: -2.1; ABHD5 PLIN5 PPI: 32.7*; Granule exo inh: 65.7*; Platelet DG rel: -2.1; Rce1 inhib: inactive; ABHD5-PLIN5 conf: 5.2; HNF4 split-luc: -6.2; Granule exo CP1: 6.6

How did COc1ccc(-n2nnnc2S(=O)(=O)CC(=O)N2CCCCC2)cc1 do in these assays?
M18AAP inhibitor: -26.4; ABHD5 PLIN5 PPI: 53.6*; Granule exo inh: 60.4*; ABHD5-PLIN5 conf: 75.4*; HNF4 split-luc: 83.1*; Granule exo CP1: 8.0

Results for CCC1CCCCN1CCCNC(=O)c1ccc2c(c1)N(Cc1ccc(F)cc1)C(=O)c1ccccc1S2=O (stereo not given) ?
M18AAP inhibitor: 2.4; ABHD5 PLIN5 PPI: 25.4*; Granule exo inh: 61.1*; Platelet DG rel: 0.5; Rce1 inhib: inactive; ABHD5-PLIN5 conf: 1.6; HNF4 split-luc: 7.5; Granule exo CP1: -14.5

What do the screens show for `N#Cc1c(Nc2ccccc2Cl)s[nH]c1=O`?
M18AAP inhibitor: 21.5; ABHD5 PLIN5 PPI: 25.3*; Granule exo inh: 78.5*; Platelet DG rel: -1.8; Rce1 inhib: inactive; ABHD5-PLIN5 conf: 44.0*; HNF4 split-luc: 103.3*; Granule exo CP1: 94.6*

Results for NC(=O)c1c(NC(=O)C2COc3ccccc3O2)sc2c1CCN(Cc1ccccc1)C2 (stereo not given) ?
M18AAP inhibitor: 2.6; ABHD5 PLIN5 PPI: -5.1; Granule exo inh: -2.8; Platelet DG rel: 3.0; Rce1 inhib: inactive

Results for CCCCN1C(=O)/C(=C/C=C2\Oc3ccccc3N2CC)SC1=S ?
M18AAP inhibitor: 1.8; ABHD5 PLIN5 PPI: 5.3; Granule exo inh: 0.1; Platelet DG rel: 4.9; Rce1 inhib: inactive

How did CCOC(=O)c1cccc(C2=CC(=O)CC(C)(C)C2)c1 do in these assays?
ABHD5 PLIN5 PPI: 3.8; Granule exo inh: -4.0

How did CC(C)(C)S(=O)N1Cc2cc(C(=O)N[C@@H]3CCN(Cc4ccccc4)C3)nc(-c3cccc(-c4cc5ccccc5o4)c3)c2[C@@H]1CCO (stereo not given in full) do in these assays?
ABHD5 PLIN5 PPI: 25.9*; Granule exo inh: 63.2*; ABHD5-PLIN5 conf: 11.7; HNF4 split-luc: 0.3; Granule exo CP1: 19.3

How did Cc1ccc(-c2csc3ncn(-n4c(C)ccc4C)c(=O)c23)o1 do in these assays?
M18AAP inhibitor: -68.6; ABHD5 PLIN5 PPI: 27.0*; Granule exo inh: 55.6*; Platelet DG rel: -3.2; Rce1 inhib: inactive; ABHD5-PLIN5 conf: 6.3; HNF4 split-luc: 32.8*; Granule exo CP1: -13.6

Results for CCCCC[C@@H](C)N1C[C@@H](COCc2ccccc2)Oc2cc(N3CC[C@@H](N(C)C)C3)ccc2S1(=O)=O ?
ABHD5 PLIN5 PPI: 28.1*; Granule exo inh: 58.1*; ABHD5-PLIN5 conf: 2.1; HNF4 split-luc: -5.2; Granule exo CP1: 68.1*

Results for COC(=O)c1ccc(CCc2cc(O)c(Br)cc2O)cc1 ?
ABHD5 PLIN5 PPI: 92.6*; Granule exo inh: 97.7*; ABHD5-PLIN5 conf: 21.1; HNF4 split-luc: 48.2*; Granule exo CP1: 77.0*

Results for CC12CCC3(CO)COC(c4ccccc4O1)C2C3 (stereo not given) ?
M18AAP inhibitor: -2.2; ABHD5 PLIN5 PPI: -1.4; Granule exo inh: -1.1; Platelet DG rel: 0.7; Rce1 inhib: inactive

How did O=[N+]([O-])c1ccc(SNc2ccccc2)c([N+](=O)[O-])c1 do in these assays?
ABHD5 PLIN5 PPI: -7.3; Granule exo inh: -3.2

Results for O=C(NCc1cccnc1)/C(=C\c1ccc(-c2ccc(Br)cc2)o1)S(=O)(=O)c1ccccc1 ?
M18AAP inhibitor: -1.5; ABHD5 PLIN5 PPI: 73.3*; Granule exo inh: 83.0*; Platelet DG rel: 9.7; Rce1 inhib: inactive; ABHD5-PLIN5 conf: 92.8*; HNF4 split-luc: 82.7*; Granule exo CP1: 53.8

How did CCOc1cc(CNCCO)cc(Br)c1OCc1ccc(Cl)cc1 do in these assays?
M18AAP inhibitor: -0.7; ABHD5 PLIN5 PPI: 25.3*; Granule exo inh: 63.3*; Platelet DG rel: -3.8; Rce1 inhib: inactive; ABHD5-PLIN5 conf: 16.1; HNF4 split-luc: 8.3; Granule exo CP1: -6.2

How did Nc1ccc(/C=C/C(=O)c2ccco2)cc1 do in these assays?
M18AAP inhibitor: -1.6; ABHD5 PLIN5 PPI: 11.3; Granule exo inh: 10.5; Platelet DG rel: 7.2; Rce1 inhib: inactive

What do the screens show for `CS(=O)(=O)N(CC(=O)Nc1ccccc1)Cc1ccc(Cl)cc1`?
M18AAP inhibitor: 4.0; ABHD5 PLIN5 PPI: 3.1; Granule exo inh: -3.1; Platelet DG rel: -4.1; Rce1 inhib: inactive

Results for Cc1ccc(C(=O)N/C(=C\c2ccc(-c3ccc(Br)cc3)o2)C(=O)NCCCN(C)C)cc1 ?
M18AAP inhibitor: -4.8; ABHD5 PLIN5 PPI: 35.7*; Granule exo inh: 75.1*; Platelet DG rel: -3.3; Rce1 inhib: inactive; ABHD5-PLIN5 conf: 21.4; HNF4 split-luc: 2.2; Granule exo CP1: 99.1*
